The campaign covered roughly 10,000 compounds. About 320 (3.2%) were called active. This is one part of a sample in which actives are shown more often than they occur. Values without a mark were called inactive. Rule as the data show it: active = CPE inhibition mostly above about 9.1% (no sharp cut-off); inactive = mostly below about 7.2%.
Test: Dengue virus cytopathic effect inhibitors, cell-based, CPE readout, HTS (AID 540333)
Conditions: Dengue virus CPE inhibition in host cells, at 20 µM; hits give high values
In the case of `O=C(Nc1cccc(-c2nc3ccccc3s2)c1)C1=COCCO1`, the CPE inhibition was “inactive”.
With `CC1CCCC(NC(=O)COC(=O)c2cccc(NS(=O)(=O)/C=C/c3ccccc3)c2)C1C` (centres undefined) the CPE inhibition was “inactive”.
With `COc1cc(OC)cc(-c2c(-c3cccs3)c3cc(-c4ccc5[nH]ccc5c4)ccc3n2C)c1` the CPE inhibition was 4.79%.
With `Cc1cccc(-n2c(SCC(=O)Nc3ncc(Cl)cc3Cl)nc3ccccc32)c1` the CPE inhibition was 13.7% (active).
Work on `COC(=O)Nc1nnc(/C=C/c2ccc(OC)cc2)s1` yielded a CPE inhibition of 6.99%.
For `CCOC(=O)c1c(NC(=O)COC(=O)c2ccccn2)sc2c1CCC2`, the CPE inhibition was “inactive”.
In the case of `CCOc1cc(/C=C2\C(=O)N(c3cccc(C(F)(F)F)c3)C(=O)c3ccccc32)ccc1O`, the CPE inhibition was 17.1% (active).
`Cc1ccc(S(=O)(=O)NN=C2C3CC4CC(C3)CC2C4)cc1[N+](=O)[O-]` gave a CPE inhibition of 0.27%.
For `CC(C)c1ccc(S(=O)(=O)N2CCN(C(=S)NCc3ccco3)CC2)cc1`, the CPE inhibition was 13.8% (active).
In the case of `CCC(=O)NC(NC(=S)Nc1ccccc1Br)C(Cl)(Cl)Cl` (centres undefined), the CPE inhibition was 0.015%.
In the case of `O=C(NC(=S)Nc1cccc(NC(=O)c2ccccc2)c1)c1cccc([N+](=O)[O-])c1`, the CPE inhibition was 0.91%.
With `CC(=O)NC(Cc1ccccc1)C(=O)OCC(=O)c1ccc(Br)cc1` (centres undefined) the CPE inhibition was “inactive”.
`COc1ccc(COc2cc(-c3cccc(OC)c3)nc3ccc(NC(=O)c4ccc(Cl)cc4)cc23)cc1` showed a CPE inhibition of 4.84%.
For `CNC(=O)/C(C#N)=C/c1c(N(Cc2ccccc2)Cc2ccccc2)nc2c(C)cccn2c1=O`, the CPE inhibition was 17% (active).
`O=C(CSc1nc2ccccc2s1)Nc1ccc(Cl)c(S(=O)(=O)N2CCOCC2)c1` showed a CPE inhibition of 0.03%.
For `CCCCn1c(O)c(N=NC(=O)c2ccco2)c2ccccc21`, the CPE inhibition was “inactive”.
For `O=C(N=Nc1c(O)n(Cc2ccccc2)c2ccccc12)c1ccc(O)cc1`, the CPE inhibition was 16.3% (active).
With `O=C(Nc1ccn(-c2ccccc2)n1)c1ccc(Cl)cc1` the CPE inhibition was 0.155%.
With `CSCCC(NS(=O)(=O)c1ccc(Cl)cc1)C(=O)OCc1cccc(Cl)c1` (centres undefined) the CPE inhibition was 12% (active).
In the case of `Cc1ccccc1OCC(=O)N/N=C1\SCC(=O)N1Cc1ccccc1`, the CPE inhibition was “inactive”.
`CCOP(=O)(OCC)C(NC(=O)Nc1ccc(Cl)cc1)c1ccccc1` (centres undefined) gave a CPE inhibition of 0.17%.
`COc1ccc(-n2c(SCc3ccc([N+](=O)[O-])cc3)nnc2-c2ccc(C)cc2)cc1` gave a CPE inhibition of 11.5%.
With `Cc1cccc(NC(=S)N/N=C2/CCCCc3ccccc32)c1` the CPE inhibition was 11.6% (active).
For `CC1=NN(c2ccccc2)C(=O)/C1=C\c1cc(C)n(-c2ccccc2)c1C`, the CPE inhibition was 1.6%.
With `Cc1ccc2c([N+](=O)[O-])cccc2n1` the CPE inhibition was “inactive”.
In the case of `CC(=O)O[C@H]1CC[C@@]2(C)[C@@H](CC[C@H]3[C@@H]4CC[C@H](C(C)O)[C@@]4(C)CC(=O)[C@@H]32)C1` (some centres undefined), the CPE inhibition was “inactive”.
`O=C(Nc1ccc(F)cc1)C(c1ccccc1)N1CCN(S(=O)(=O)c2ccc3ccccc3c2)CC1` (centres undefined) showed a CPE inhibition of 2%.
For `Cc1cccc(CN2CCc3c(OCC(=O)NCc4ccco4)cccc3C2=O)c1`, the CPE inhibition was “inactive”.
Molecule `CN(C)c1ccc(N=Nc2ccccc2C(=O)OCC(=O)N2CCCCCC2)cc1` has a CPE inhibition of 1.56%.
With `COc1ccc(NC(=O)c2cc3c(s2)CCC(C)C3)cc1S(=O)(=O)N1CCOCC1` (centres undefined) the CPE inhibition was 16.7% (active).
In the case of `Cc1ccc(-n2c(SCC(=O)N3c4ccccc4Sc4ccccc43)nnc2-c2ccncc2)cc1`, the CPE inhibition was 13.2% (active).
In the case of `O=C(c1cccc(NS(=O)(=O)c2ccc(F)c(F)c2)c1)N1CCN(Cc2ccccc2)CC1`, the CPE inhibition was “inactive”.
Work on `CCOP(=O)(OCC)C(NC(=O)Nc1ccccc1)C(N)=O` (centres undefined) yielded a CPE inhibition of 1.93%.
Molecule `Fc1ccccc1NC(=S)NCc1ccc2c(c1)OCO2` has a CPE inhibition of 0.705%.
Work on `O=C(COC(=O)Cc1c[nH]c2ccccc12)Nc1cccc2ccccc12` yielded a CPE inhibition of 0.635%.
With `CCOc1ccc(C(=O)Nc2ccc(-c3nc4ccccc4[nH]3)cc2)cc1[N+](=O)[O-]` the CPE inhibition was 8.47% (active).
With `O=c1nc2s/c(=C\c3ccc(-c4ccccc4[N+](=O)[O-])o3)c(=O)n2nc1-c1ccccc1` the CPE inhibition was “inactive”.
For `Cn1c2ccccc2c(=O)c2c(=O)n(C3CCCCCC3)c(C3CCCCC3)nc21`, the CPE inhibition was “inactive”.
Molecule `Cc1ccc(NC(=O)CNc2ccc(Cl)cc2F)cc1` has a CPE inhibition of 0.58%.
Work on `O=C(NCc1ccco1)c1ccc(Cl)c(S(=O)(=O)N2CCc3ccccc32)c1` yielded a CPE inhibition of 1.37%.
With `Cc1cc(C(=O)OC(C(=O)Nc2ccc(C)c(Cl)c2)c2ccccc2)c(C)o1` (centres undefined) the CPE inhibition was 14.6% (active).
For `N#Cc1ccc(NC(=O)CCc2nc3ccccc3s2)cc1`, the CPE inhibition was “inactive”.
For `COc1ccc(NCc2ccc([N+](=O)[O-])s2)c(OC)c1`, the CPE inhibition was 11.8% (active).
`C[C@]12C(=O)N(c3ccc(F)cc3)C(=O)N1[C@H]1c3ccccc3OC[C@@H]1[C@H]2c1ccccc1` gave a CPE inhibition of 1.73%.
For `COc1ccc(C(=O)N[C@H](C(=O)Nc2nc3c(s2)CCCC3)C(C)C)cc1`, the CPE inhibition was 18.9% (active).
For `O=C(Nc1cc(S(=O)(=O)Nc2ccc(Cl)cc2)ccc1N1CCCCC1)c1ccc(F)cc1Cl`, the CPE inhibition was “inactive”.
Work on `Cc1ccc(NC(=O)c2ccc(NCCN)c([N+](=O)[O-])c2)cc1Cl` yielded a CPE inhibition of 0.22%.
Molecule `COc1cccc(NC(=S)N2CCc3cc(OC)c(OC)cc3C2COc2ccc3c(C)cc(=O)oc3c2)c1` (centres undefined) has a CPE inhibition of 0.46%.
Work on `COCCCN(C(=S)Nc1c(C)cc(C)cc1C)C(C)c1ccncc1` (centres undefined) yielded a CPE inhibition of 0.045%.
In the case of `CC(C)NC(=S)NC(=O)c1ccc(-c2ccccc2)cc1`, the CPE inhibition was 0.805%.
With `N#Cc1c(-c2ccccc2)nc(SCC(=O)Nc2ccccc2)[nH]c1=O` the CPE inhibition was “inactive”.
With `CN(c1cccc(NC(=O)CN(c2ccc(Cl)c(Cl)c2)S(=O)(=O)c2ccccc2)c1)S(C)(=O)=O` the CPE inhibition was 5.86%.
With `CC1C=CCC2C(=O)N(c3ccc(Cl)cc3O)C(=O)C12` (centres undefined) the CPE inhibition was 28.6% (active).
For `Cc1cccc(NC(=S)N(Cc2cccs2)Cc2cc3cc(C)cc(C)c3[nH]c2=O)c1`, the CPE inhibition was 3.13%.
With `O=C(Nc1ccc(F)cc1F)c1cc2ncc(CCCl)cn2n1` the CPE inhibition was 0.045%.
`O=C(Nc1nnc(-c2ccc(Cl)cc2)o1)C1=COCCO1` gave a CPE inhibition of 0.23%.
Molecule `CCOC(=O)CC1C(=O)NCCN1C(=S)Nc1ccccc1` (centres undefined) has a CPE inhibition of 0.585%.
For `CCC(OCC(O)CN1CCN(CCN2C(=O)c3cccc4cccc(c34)C2=O)CC1)c1ccccc1` (centres undefined), the CPE inhibition was “inactive”.
In the case of `C[C@@]12C(=O)Nc3ccc(Br)cc3C(=O)N1[C@H]1c3cc(Cl)ccc3OC[C@@H]1[C@@H]2c1ccccc1`, the CPE inhibition was 18.8% (active).
With `Cc1cccn2c(=O)c(/C=C(\C#N)C(=O)NC3CCS(=O)(=O)C3)c(N3CCC(C(N)=O)CC3)nc12` (centres undefined) the CPE inhibition was 0.15%.
With `CC(=O)c1ccc(N(C(=O)Cn2nnc(-c3ccccc3)n2)C(C(=O)NC2CCCCC2)c2ccccn2)cc1` (centres undefined) the CPE inhibition was 4.29%.
For `Cc1ccc(CNC(=O)c2cc(-c3ccccc3)nn2CC2CC(c3cccnc3)=NO2)cc1` (centres undefined), the CPE inhibition was “inactive”.
For `CC(=O)NN1C(=O)/C(=C/c2ccc(C(C)C)cc2)SC1=S`, the CPE inhibition was “inactive”.
For `CCn1cc([N+](=O)[O-])c(C(=O)N2N=C(c3ccccc3)CC2c2ccc([N+](=O)[O-])cc2)n1` (centres undefined), the CPE inhibition was 1.99%.
`O=C1NC(=O)C(CC(=O)N(Cc2cccs2)C2(C(=O)NC3CCCC3)CCCCC2)N1` (centres undefined) showed a CPE inhibition of 0.025%.
In the case of `O=C([O-])c1ccc(-[n+]2c(-c3ccccc3)cc(-c3ccccc3)cc2-c2ccccc2)cc1`, the CPE inhibition was 10.2% (active).
In the case of `COC(=O)c1c(NC(=O)COC(=O)c2ccc(Cl)cc2[N+](=O)[O-])sc2c1CCCCC2`, the CPE inhibition was 3.41%.
In the case of `C=CCNC(=O)C12CCC(C)(C(=O)C1Br)C2(C)C` (centres undefined), the CPE inhibition was 0.36%.
With `O=C(O)CCN1CC2([N+](=O)[O-])C=CC(=O)C([N+](=O)[O-])(C1)C2CC(=O)c1ccccc1` (centres undefined) the CPE inhibition was 0.01%.

— PubChem BioAssay AID540333 (Southern Research Specialized Biocontainment Screening …, 2011)
